Data taken from PubChem BioAssay AID488789 (Broad Institute, 2010).
Measured potencies and affinities stand elsewhere. Records with an inconclusive call do not appear. Active and inactive are the calls of the source.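 Rule for the calls: active = samples whose fitted half-maximal inhibition concentration is no more than ten times the top valid dose tested; inconclusive = flat response between -70 and -30, or invalid curve fit; inactive = flat within 30 of zero, potency above limit, or signal rising.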

target: Trypsin (Sus scrofa) (UniProt P00761); assay: trypsin protease activity blockade – biochemical, quenched peptide fluorescence, cherry-pick, selectivity assay for Rce1 protease inhibitor project, dose response (AID 488789); settings: porcine trypsin, quenched peptide cleavage fluorescence; series mostly up to 10 µM;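 note: more negative means stronger trypsin inhibition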
Sequence (P00761 whole entry, looked up): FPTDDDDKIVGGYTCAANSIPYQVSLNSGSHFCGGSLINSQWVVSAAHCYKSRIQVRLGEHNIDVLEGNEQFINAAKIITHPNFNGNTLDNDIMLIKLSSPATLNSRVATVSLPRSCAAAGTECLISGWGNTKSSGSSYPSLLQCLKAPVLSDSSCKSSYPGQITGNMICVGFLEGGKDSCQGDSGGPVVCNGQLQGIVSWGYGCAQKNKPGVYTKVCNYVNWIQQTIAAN

outcome, inactive:
CCn1cc(C(=O)N[C@H](C)c2ccccc2)c(=O)c2cc(F)c(N3CCN(C)CC3)cc21
CC(=O)NC(Cc1c[nH]c2ccccc12)C(=O)O (configuration not stated)
COC(=O)Cn1c(CCC(=O)O)ccc1-c1ccccc1
CCOc1ccc(-n2c(SCc3ccc([N+](=O)[O-])cc3)nnc2-c2ccc(OC)cc2)cc1
CN(C)CCCN(C(=O)c1cc(-c2cccs2)nc2ccccc12)c1nc2ccc(F)cc2s1
COc1ccc(CCN(C)C(=O)c2ccc(S(=O)(=O)Nc3ccccc3C)cc2)cc1OC
O=C(O)CCCC[C@@H]1SC[C@@H]2NC(=O)N[C@@H]21
OC(CNCCC1C=Nc2ccccc21)Cn1c2ccc(Cl)cc2c2cc(Cl)ccc21 (configuration not stated)
CC(=O)c1c(C)[nH]c(C(=O)OCc2ccc(Br)cc2)c1C
CCC1CCCCN1C(=O)NC(=O)c1ccccc1 (configuration not stated)
COc1ccc(S(=O)(=O)N(CC(=O)N2CCCC2)Cc2ccccc2)cc1
Cc1cc2cc(C(=O)N3CCc4c([nH]c5ccccc45)C3c3ccccn3)ccc2o1 (configuration not stated)
CCOc1cccc(-c2c(C(=O)N/N=C/c3c(F)cccc3Cl)nnn2-c2nonc2N)c1
CCOC(=O)C1CCCN(C(=O)CCn2nnnc2CN2CCOCC2)C1 (configuration not stated)
O=C(Nc1cc(Cl)cc(Cl)c1)c1coc(=O)c(Br)c1
NCCCn1c(C(=O)c2cc(Cl)c(N)c(Cl)c2)c2ccc(C(F)(F)F)cc2[n+]1[O-]
CN(C)c1ccc(/C=N/NC(=O)CNC(=O)c2ccco2)cc1
CCCCCCCCCCOC(=O)Cn1c(COc2ccccc2C)[n+](C)c2ccccc21
CC1CCC/C(=C\Nc2ccccc2C(=O)O)C1=O (configuration not stated)
CC(=O)N1c2ccc([N+](=O)[O-])cc2NC(=O)CC1C (configuration not stated)
COc1cc2ccccc2cc1C(=O)N(CCN(C)C)c1nc2ccc(C)cc2s1
CCOC(=O)c1ccc(NC(=O)N2CCN(Cc3ccccc3)CC2)cc1
CC(C)[C@H](NC(=O)OCc1ccccc1)C(=O)OCC(=O)Nc1c(F)cccc1F
CCn1c(C)nc2c(=O)oc3ccccc3c21
Oc1c(N=NC(=S)Nc2ccccc2F)c2ccccc2n1Cc1ccccc1Cl
O=C(O)CCc1ccc(-c2cccs2)n1Cc1ccco1
CCOC(=O)C[n+]1ccc2c([nH]c3ccccc32)c1C
O=c1c(-c2ccccc2)c(O)c2ccccc2n1-c1ccccc1
O=C(N/N=C/c1cn(Cc2ccccc2)c2ccccc12)c1cc(O)cc(O)c1
CC(C)CNC(=O)COc1cccc(C(=O)NCc2ccccc2)c1
C/C(Cl)=C\Cn1c(O)c(N=NC(N)=S)c2cc(Br)ccc21
O=C1NC2(C=Cc3c(ccc4ccccc34)O2)Oc2ccccc21 (configuration not stated)
COc1cccc(-c2nc(C#N)c(N3CCN(C(=O)c4ccco4)CC3)o2)c1
Cc1nc(SC(C(=O)c2ccccc2)c2ccccc2)nc2ccccc12 (configuration not stated)
Cc1cccc(OCCCN2C(=O)C(=O)c3cc(C)ccc32)c1
O=S(=O)(CC(CN1CCOCC1)N1CCOCC1)c1ccccc1 (configuration not stated)
CC1=NN(c2ccccc2)C(=O)/C1=C\c1ccc(Br)s1
